ChEMBL document CHEMBL4513216, “Probing the Open Global Health Chemical Diversity Library for Multistage-Active Starting Points for Next-Generation Antimalarials” (ACS Infect Dis, 2020)
Hit rate of the full screen: of about 69,000 compounds, about 8,600 (12%) showed an effect of 50% or more. Many of the other results were omitted from the sample, so strong results are more common in it than they were.

test system: Plasmodium berghei; assay: Screen against P. berghei liver stage (PbLuc), transformed with Luciferase, at 10uM; assay type: functional, HepG2; details: tested at 10 uM

For `CCCc1cc(CNC2CCN(c3nc(C)cc(C)n3)CC2)on1`, which INHIBITION is on record?
The INHIBITION was 35.2%.

How did the INHIBITION turn out when `Cc1nn(C)c(N(C)C)c1CNC1CCc2cc(F)ccc21` (stereo unspecified) was run?
The INHIBITION was 27.4%.

With `COc1cc(C(=O)NCC2CCCO2)nc2c(C)cc(F)cc12` (stereo unspecified) as the molecule, how does the INHIBITION read?
Its INHIBITION is -14.8%.

`COC1CCN(C(=O)NCC(N)=O)CC(=O)N(C)c2ccccc21` (stereo unspecified) was tested. Which INHIBITION did it give?
Its INHIBITION is 16.2%.

`C1CC(CN2C[C@@H]3CC[C@H]2CN(Cc2noc(C4CCCC4)n2)C3)C1` was tested. Which INHIBITION did it give?
Its INHIBITION is 18.6%.

With `N#Cc1cc(F)c(NCCc2ccc(S(N)(=O)=O)cc2)c(F)c1` as the molecule, how does the INHIBITION read?
Its INHIBITION is 37.8%.

Which INHIBITION does the source give for `O=C(N[C@@H]1CN(Cc2ccc(F)c(F)c2)C[C@H]1O)c1cscn1` here?
Its INHIBITION is 2.6%.

`CC(=O)c1cc(C(=O)N2CCC3(CC2)Nc2ccccc2NC3=O)cs1` was tested. Which INHIBITION did it give?
The INHIBITION was 20.3%.

How did the INHIBITION turn out when `Fc1ccc(CN2CCCn3cnc(COCC4CC4)c3C2)cc1` was run?
The INHIBITION was 45.8%.

For `CC(C)(C)NC[C@@H]1CCC[C@@H]2CN(Cc3csnn3)C[C@@H]21`, which INHIBITION is on record?
Its INHIBITION is -39.2%.

How did the INHIBITION turn out when `CC(C)c1noc(-c2ccc(N(C)C3CCOCC3)nc2)n1` was run?
Its INHIBITION is -61.1%.

How did the INHIBITION turn out when `CCc1nc(C2CCCN2C(=O)c2cnc[nH]2)no1` (stereo unspecified) was run?
Its INHIBITION is 37.9%.

For `Cc1nn(C)c2nc3c(c(C(=O)/N=c4\[nH]nc(C(C)C)s4)c12)CCC3`, which INHIBITION is on record?
Its INHIBITION is 7.83%.

Which INHIBITION does the source give for `Cc1nc(C2CCCN2CCS(C)(=O)=O)no1` (stereo unspecified) here?
The INHIBITION was 26.55%.

Which INHIBITION does the source give for `Cc1cc(=O)[nH]c(-n2nc(C)c(CCC(=O)Nc3nc(C)cs3)c2C)n1` here?
Its INHIBITION is 68.2%.

How did the INHIBITION turn out when `COCc1cc(O)nc(C2CCCN(Cc3ccc(OC)cc3)C2)n1` (stereo unspecified) was run?
The INHIBITION was 61.9%.

How did the INHIBITION turn out when `CCCc1nc(CNCC2CCCN2c2cccnn2)no1` (stereo unspecified) was run?
Its INHIBITION is 59%.

How did the INHIBITION turn out when `Fc1cccc(NCc2ncc[nH]2)c1` was run?
Its INHIBITION is 10.3%.

For `Cc1ccc(C(=O)NS(=O)(=O)c2ccccc2C)c(=O)[nH]1`, which INHIBITION is on record?
Its INHIBITION is 24.6%.

For `OC(COCc1cccs1)Cn1cc(Br)cn1` (stereo unspecified), which INHIBITION is on record?
The INHIBITION was -28.4%.

`NC(=O)C1CCCN1Cc1cccc(NC(=O)c2cccs2)c1` (stereo unspecified) was tested. Which INHIBITION did it give?
Its INHIBITION is -8.22%.

`CC(C)N(C(=O)Cn1c(-c2ccco2)cc2cccnc21)C(C)C` was tested. Which INHIBITION did it give?
The INHIBITION was 39.3%.

How did the INHIBITION turn out when `COc1ccc(C2(C(=O)NC3CCc4nccn4C3)CCCC2)cc1` (stereo unspecified) was run?
The INHIBITION was 24.3%.

Which INHIBITION does the source give for `CN(Cc1cccs1)C(=O)CN1C(=O)c2cc(Cl)c(Cl)cc2C1=O` here?
Its INHIBITION is 14.8%.

How did the INHIBITION turn out when `Cc1ccc(N2CC[C@H]3C[C@@H](C(=O)N4CCOCC4)O[C@H]3C2)nn1` was run?
Its INHIBITION is 34.1%.

Which INHIBITION does the source give for `O=C(c1cscn1)N1CCC2(CN(Cc3ccncc3)C2)C1` here?
Its INHIBITION is 24.9%.

Which INHIBITION does the source give for `O=c1ccc(-n2ccnc2)nn1CCNS(=O)(=O)c1ccccc1Cl` here?
The INHIBITION was 35.1%.

With `O=C(NCCCNc1ccc(C(F)(F)F)cn1)c1ccc(F)cc1F` as the molecule, how does the INHIBITION read?
The INHIBITION was -23.9%.

With `CC(C)Cc1nc(CN(C)c2cc(C(C)C)nc3ccnn23)no1` as the molecule, how does the INHIBITION read?
The INHIBITION was -30.6%.

With `Cn1cc(C[C@H]2[C@H](O)CCN2CC2CCOCC2)cn1` as the molecule, how does the INHIBITION read?
Its INHIBITION is 6.6%.

With `CN(CCCNC(=O)c1ccccc1F)CC(F)(F)F` as the molecule, how does the INHIBITION read?
Its INHIBITION is 52.3%.

How did the INHIBITION turn out when `Cc1cc(C)nc(C2CCCN2c2ccnc(C)n2)n1` (stereo unspecified) was run?
Its INHIBITION is 7.52%.

For `CCN(CC)C(=O)NCCc1ccn(-c2ccccc2)n1`, which INHIBITION is on record?
The INHIBITION was 7.67%.

For `CN(c1ncc(S(N)(=O)=O)s1)C1CCc2ccccc21` (stereo unspecified), which INHIBITION is on record?
The INHIBITION was 36.5%.

Which INHIBITION does the source give for `CCOc1ncnc2c1CCN(C(=O)c1cnccn1)CC2` here?
Its INHIBITION is -103%.

`O=C([C@@H]1CCCO1)N1CCOCC2(CCN(Cc3cccnc3)C2)C1` (stereo partly specified) was tested. Which INHIBITION did it give?
Its INHIBITION is 40.3%.

`Cc1cc(CNC(=O)c2cc(NC(=O)C(C)C)ccc2Cl)no1` was tested. Which INHIBITION did it give?
The INHIBITION was 68.3%.

With `Cc1nc(N(C)C)nc(C)c1NS(=O)(=O)c1ccc(OC(F)(F)F)cc1` as the molecule, how does the INHIBITION read?
Its INHIBITION is -2.09%.

`O=C(c1cncc(NCC2COc3ccccc3C2)n1)N1CCCCC1` (stereo unspecified) was tested. Which INHIBITION did it give?
The INHIBITION was 0.348%.

With `CN1CCN(C2CCN(C(=O)CCC3CCCC3)CC2)CC1` as the molecule, how does the INHIBITION read?
The INHIBITION was 29.8%.

`O=C(Cn1ccc2ccc(F)cc21)NC[C@@H]1CCCN2CCCC[C@H]12` was tested. Which INHIBITION did it give?
The INHIBITION was 58.3%.

Which INHIBITION does the source give for `CCn1ncc2c(C(F)(F)F)cc(-c3cnn(C)c3)nc21` here?
Its INHIBITION is 19.55%.

Which INHIBITION does the source give for `CN(CCC(=O)N1CCc2sccc2C1)Cc1cnn(C)c1` here?
Its INHIBITION is 19.2%.

Which INHIBITION does the source give for `O=C(C1CCOC1)N1Cc2ccccc2OC2(CCOCC2)C1` (stereo unspecified) here?
Its INHIBITION is 12.8%.

`Cc1ncc(-c2ccnc(N3CCCCC3)n2)c(=O)[nH]1` was tested. Which INHIBITION did it give?
The INHIBITION was 28.6%.

For `Cc1ccc(C(=O)N2C[C@@H]3CCCO[C@@H]3[C@H](N3CCOCC3)C2)cn1`, which INHIBITION is on record?
The INHIBITION was 52.6%.

With `O=C(NCc1nnc2n1CCC2)NCC1(c2cccc(F)c2)CC1` as the molecule, how does the INHIBITION read?
Its INHIBITION is -14.6%.

Which INHIBITION does the source give for `O=C(c1cnccn1)N1CCN2C[C@H](OCc3ccccn3)C[C@H]2C1` here?
The INHIBITION was -0.182%.

With `CC(C)CNC(=O)C1=NOC2(CCN(Cc3ccoc3)C2)C1` (stereo unspecified) as the molecule, how does the INHIBITION read?
The INHIBITION was -4.26%.

`Cc1nc(CN2C[C@@H]3CN(c4ncc(F)cn4)C[C@@H]3C2=O)cs1` was tested. Which INHIBITION did it give?
The INHIBITION was 5.63%.

For `Cn1c(CCCNC(=O)Nc2cn[nH]c2)nc2ccccc21`, which INHIBITION is on record?
The INHIBITION was -7.66%.

With `CCCc1cc(N2CCCC2Cn2nc(C)cc2C)n2ncnc2n1` (stereo unspecified) as the molecule, how does the INHIBITION read?
Its INHIBITION is -48.1%.

Which INHIBITION does the source give for `CC(C)(C)C(=O)N[C@H]1CC[C@H](Nc2nccc(-c3ccncc3)n2)C1` here?
Its INHIBITION is 18.7%.

Which INHIBITION does the source give for `O=C(C1CCCO1)N1CCCC2(CCN(c3cccnc3)CC2)C1` (stereo unspecified) here?
Its INHIBITION is 29.5%.

Which INHIBITION does the source give for `CSc1ncc(C(=O)NCCn2nccc2C)cn1` here?
The INHIBITION was 5.785%.

How did the INHIBITION turn out when `Cc1cccc(OCCNC(=O)Cn2ccc(C)cc2=O)c1` was run?
The INHIBITION was 28.7%.

`CC(C)c1noc(OCC(=O)N2CCCCC2C)n1` (stereo unspecified) was tested. Which INHIBITION did it give?
Its INHIBITION is -24.9%.

For `Fc1ccc(CN2C[C@@H]3OCCN(CC4CCCO4)[C@@H]3C2)cc1` (stereo partly specified), which INHIBITION is on record?
Its INHIBITION is 68.4%.

With `Cn1ccnc1CN1CCC(CNS(=O)(=O)c2cccnc2)C1` (stereo unspecified) as the molecule, how does the INHIBITION read?
The INHIBITION was 58.3%.

Which INHIBITION does the source give for `CC(C)N1C(=O)CC(N2CCN(c3ccc(F)cc3)CC2)C1=O` (stereo unspecified) here?
Its INHIBITION is 14.3%.

Which INHIBITION does the source give for `CCN1CCCC1CN(Cc1ccon1)CC1CCN(CCOC)CC1` (stereo unspecified) here?
Its INHIBITION is 81.2%.

With `Cc1cnc(N2CC[C@@H](N3CCOCC3)[C@@H]2Cc2ccncc2)nc1` as the molecule, how does the INHIBITION read?
The INHIBITION was 33.4%.

How did the INHIBITION turn out when `COCC1CN(C(=O)Cc2ccsc2)Cc2c1cnn2C` (stereo unspecified) was run?
Its INHIBITION is 46.2%.

For `O=C1COC2(CCN(Cc3ccncc3)CC2)CN1`, which INHIBITION is on record?
The INHIBITION was -55%.

Which INHIBITION does the source give for `Cc1nn(C)c(N2CCOCC2)c1CNCc1ccnc(N(C)C)c1` here?
Its INHIBITION is 38.7%.

`Cn1ccc(C(=O)N2CCN(c3nccs3)CC2)cc1=O` was tested. Which INHIBITION did it give?
The INHIBITION was 28.8%.
